High-throughput results: PubChem BioAssay, Broad Institute
aSyn UTR act: Activators via SNCA 5'UTR binding, MLPCN; alpha-synuclein 5'UTR reporter, activators screen; activity score, % (tested at 7.5 µM), hits read low; 300,000 compounds, 7.1% hits; AID 1814; in the data active = activity score below about -60%
* marks the source's active call; other numbers are inactive results. The full list was thinned out, with hits kept by preference.

SMILES	aSyn UTR act
CN(C)Cc1c(C(=O)N/N=C/c2ccccc2OCc2c(F)cccc2Cl)nnn1-c1nonc1N	-72*
Clc1cccc2sc(-c3nnc(-c4ccccc4)o3)c(Cl)c12	-137*
COc1cc(Cl)ccc1OCc1cc(C(=O)NCc2cc(C(C)C)no2)no1	-147*
O=C(OCc1csc(-c2ccccc2)n1)c1ccccc1O	-149*
O=C(NNc1nc2cc3c(cc2s1)OCCO3)c1ccccc1	-141*
CCOc1ccc(NC(=O)c2ccc(Br)o2)c([N+](=O)[O-])c1	-129*
CSc1ccccc1OCc1cc(C(=O)N(C)Cc2nonc2C)no1	-119*
Cc1cc(C)cc(C(=O)Nc2nc3ccccc3[nH]2)c1	-139*
O=[N+]([O-])c1ccccc1N/N=C\c1ccccc1F	-165*
NC(=O)c1c(NC(=O)c2ccc(F)cc2)sc2c1CCC2	-184*
CCOc1ccc(-c2nnc(-c3cccs3)o2)cc1OCC	-86*
Cc1cccc(N=C2NN=C(c3c(C)[nH]c4ccccc34)CS2)c1	-90*
CCn1cc(C(=O)NCc2ccco2)c(=O)c2cc(S(=O)(=O)N3CC(C)CC(C)C3)ccc21 (configuration not stated)	82
CCC(CC)c1nnc(NC(=O)C2COc3ccccc3O2)s1 (configuration not stated)	-72*
COC(=O)c1sc2nc(-c3ccco3)ccc2c1N	-236*
S=C(NCCN1CCOCC1)Nc1ccc(-c2nc3ccccc3[nH]2)cc1	-129*
CNc1c(N)c(=O)oc2ccccc12	-74*
Cc1cc(N/N=C/c2ccccc2O)c2ccccc2n1	-113*
Cc1cc(C)c2c(N)c(C(=O)Nc3cccc(C)c3C)sc2n1	-268*
CSc1nc2ccc(NC(=O)c3cc4ccccc4o3)cc2s1	-126*
Cn1c(-c2ccc(F)cc2)cnc1NCc1ccccc1F	-66*
N/C(=N\OC(=O)Cc1ccccc1)c1ccccc1Cl	-143*
CCCC(=O)Nc1ccc(NC(=O)c2cccc(OC)c2)nc1	-160*
COc1ccc(NC(=O)c2cc3ccccc3cc2OC)cc1	-168*
CCOc1ccccc1N1CCN(C(=O)c2cn(CC3CCCCC3)nn2)CC1	-84*
SMILES	aSyn UTR act
Cc1ccc(NC(=O)OCCNC(=O)OC(C)C)cc1	-73*
COc1cc(CNC(=O)C2CC2)ccc1OCc1ccccc1	-97*
O=[N+]([O-])c1ccccc1/C=N\N1CCN(c2ccccc2)CC1	-201*
N#Cc1cnc(Nc2nc3ccccc3o2)nc1-c1ccccc1	-72*
Oc1ccc(-c2csc(Nc3ccccn3)n2)cc1	-163*
COc1cccc2cc(C(=O)OC3CCN(C)CC3)c(=O)oc12	-88*
C#CCN1C(=O)S/C(=C\c2ccc(-c3ccc(Cl)c(C(=O)O)c3)o2)C1=O	-93*
O=c1cc(COc2ccc(Cl)c(Cl)c2)nc2sccn12	-83*
O=C(O)c1ccccc1N/N=C/c1cc(Br)cc(Br)c1O	-111*
CC(C)(C)c1ccc(-c2nc(NCc3cccnc3)c3ccccc3n2)cc1	-96*
CC1CN(C(=O)Nc2ccc3c(c2)OCO3)CC(C)O1 (configuration not stated)	-152*
COc1ccc2c(c1)O[C@H](c1ccc3c(c1)OCO3)[C@@H](O)C2=O	-86*
O=C(c1ccccc1)c1ccc(N2CCCC2)cc1	-109*
CC(=O)c1ccc(Nc2ccc([N+](=O)[O-])c3nonc23)cc1	-104*
Cc1ccc(N/C=C/C(=O)c2ccccc2)cc1Br	-83*
COc1ccc(CCNC(=O)c2ccccc2)cc1	-64*
CCCc1cc(C(=O)NC2CCCC2)no1	-94*
O=C(N/N=C/c1ccco1)Nc1ccccc1	-130*
COc1ccc2oc(=O)c(C(=O)Nc3cccc(C)c3)cc2c1	-128*
CC(C)(C)n1nc2c(c1NC(=O)c1cc([N+](=O)[O-])ccc1Cl)CS(=O)(=O)C2	-95*
O=C(Nc1ccccc1)c1ccc2ccccc2n1	-178*
O=C(Nc1nccs1)c1ccc(-c2cccc([N+](=O)[O-])c2)o1	-175*
CCOC(=O)C1CCN(C(=O)CCCOc2ccccc2)CC1	-121*
COc1cccc(Cn2c(NCc3cccnc3)nc3c2c(=O)n(C)c(=O)n3C)c1	71
O=C(O)c1ccccc1CSc1nc2ccccc2o1	-114*
SMILES	aSyn UTR act
CC(=O)Oc1ccc(Oc2ccc(-c3noc(C)n3)cc2)cc1	-77*
Cc1ccc(-c2cnn(-c3cccc(C(F)(F)F)c3)c2N)cc1	-147*
CCOC(=O)c1ccc(NC(=O)C2C3CCCCC32)cc1 (configuration not stated)	-184*
Cc1cccc2cc3c(N)c(C#N)sc3nc12	84
O=C(Nc1cnn(Cc2c(Cl)cccc2Cl)c1)c1ccc([N+](=O)[O-])cc1	-65*
CCC(C)c1ccc(NC(=O)Nc2cnccn2)cc1 (configuration not stated)	-188*
O=C(c1ccccc1)c1cccc(NC(=O)c2ccc(Br)o2)c1	-90*
Cc1cc(=O)[nH]c(N/N=C/c2ccccc2Cl)n1	-76*
O=C(Nc1ccccc1)OCCCc1ccccc1	-119*
COc1ccc(-c2cnnc(N/N=C/c3ccc(O)c(OC)c3)n2)cc1	-95*
Cc1ccc(NC(=O)CSc2ncc3ccccn23)cc1	-67*
O=C(c1nc2ccccc2s1)N1CCSCC1	-92*
Cc1ccc(NC(=O)c2oc3ccccc3c2NC(=O)C2CCCO2)cc1C (configuration not stated)	-169*
C/C(CC(=O)Nc1ccc(F)cc1F)=N\NC(=O)C(=O)N1CCCCC1	-68*
Cc1cccc(NC(=O)Nc2cccc(C#N)c2)n1	-170*
Cc1ccc(NC(=O)COc2ccccc2C=O)cc1Cl	-121*
C/C(=N\NC(=O)c1cc2ccccc2cc1O)c1ccccn1	88
Cc1cnn(-c2cc(Oc3ccccc3)ncn2)c1	-216*
O=C(Nc1cccc(C(F)(F)F)c1)c1scc2c1OCCO2	-73*
CN(C)c1ccc(NC(=O)/C=C/c2c(Cl)cccc2Cl)cc1	-80*
O=c1c2ccccc2nc(-c2ccccc2)n1Cc1ccccc1	-93*
N/C(=N\OC(=O)C12CC3CC(CC(C3)C1)C2)c1ccccc1	-134*
Cc1cc(/C=N/n2cnnc2)c(C)n1-c1ccc(OCc2ccc(F)cc2)cc1	-73*
Cc1c(C(=O)Nc2ccc(Cl)cc2)c2ccccn2c1CCc1ccncc1	-115*
CS(=O)(=O)c1nc(-c2ccco2)cc(C(F)(F)F)n1	-76*
SMILES	aSyn UTR act
Cc1ccc(OCCCCCN2CCOCC2)c(Cl)c1	-74*
Cn1c(-c2nnn(-c3ccc(F)cc3)n2)cc2ccccc21	-156*
CO/N=C/c1ccc(Oc2ccc(C)cc2)c([N+](=O)[O-])c1	-90*
CC1(C)OC2OC(COC(=O)c3ccccc3)C3OC(C)(C)OC3C2O1 (configuration not stated)	-89*
COc1ccc(OCCSc2nc(N)cc(N)n2)cc1	-103*
CCOc1ccc(NC(=O)c2csc3c2CCCC3)cc1	-204*
O=C(Nc1nnc(-c2ccccc2)s1)c1ccc(F)cc1	-89*
O=C(CCSc1ccccc1)N1CCOCC1	-89*
Fc1ccc(OCc2nc(-c3cccs3)no2)cc1	-123*
Cc1nnc2sc(-c3ccc(N(C)C)cc3)nn2c1=O	-76*
COC(=O)c1ccc(NC(=O)Nc2ccc(F)cc2F)cc1	-111*
Cc1cccc(NC(=O)c2ccc(C(=O)c3ccccc3)cc2)n1	-102*
OCC1CCCN(C(=S)Nc2ccc(Oc3ccccc3)cc2)C1 (configuration not stated)	-135*
CC(C)=CC(=O)Nc1ccc(Br)cc1	-191*
CCOC(=O)c1ccc(Nc2nnc(C)c3ccccc23)cc1	-104*
CC(=O)c1cnc(Nc2cccc(Cl)c2Cl)s1	-92*
CCOC(=O)c1cnc(SCC(C)C)nc1N	-104*
